Screens from PubChem BioAssay.
The list is not random: actives were taken first. Their share in the collection is about 9.4%.
ELG1 genotox = inducers of genotoxicity in HEK293T ELG1-luciferase cells. hit rate 1.3% among 330,000. HEK293T ELG1-luciferase reporter, luminescence, 16 h. Potency, µM (highest dose often 46 µM), inactives show at the highest dose activity change, positive = activation, hits mostly activators; also: % of control where 0% means no effect; nearly all actives have a fitted effect of over 60% in size
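HEK293T cells expressing luciferase-tagged ELG1 were treated with compound or DMSO for 16 hr at 37°C. Luciferase activity was then read after 30 min with ONE-Glo at room temperature; rising signal flags genetic stress.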
Rab9 prom act = activates the Rab9 promoter; Huh7 Rab9 promoter-luciferase reporter, luminescence, 24 h; Potency, µM (series often up to 9.22 µM), for inactives: top-dose activation, negative = inhibition, usual class: activators; hit rate 2.8% among 320,000; also: % of control where 0% means no effect; nearly all actives have a fitted effect of over 60% in size
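Huh7 cells stably carrying a Rab9 promoter-luciferase reporter, 1500 cells per well in OP-MEM I with 10% FBS, treated with compound 24 hours at 37C. Luciferase activity read by luminescence after 10 minutes with Amplite reagent.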
FLuc counter = counter-screen for miR-21 project: firefly luciferase inhibitors or activators; P08659; purified FLuc, Km substrates, luminescence inhibition; Potency, µM (highest dose often 57.5 µM), for inactives: top-dose activity change, negative = inhibition, usual class: inhibitors; hit rate 6.9% among 360,000; AID 588342;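 also: plate controls were vehicle for no effect and reference inhibitor for full effect; nearly all actives have a fitted effect of over 55% in size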
Target sequence (P08659 whole entry, looked up): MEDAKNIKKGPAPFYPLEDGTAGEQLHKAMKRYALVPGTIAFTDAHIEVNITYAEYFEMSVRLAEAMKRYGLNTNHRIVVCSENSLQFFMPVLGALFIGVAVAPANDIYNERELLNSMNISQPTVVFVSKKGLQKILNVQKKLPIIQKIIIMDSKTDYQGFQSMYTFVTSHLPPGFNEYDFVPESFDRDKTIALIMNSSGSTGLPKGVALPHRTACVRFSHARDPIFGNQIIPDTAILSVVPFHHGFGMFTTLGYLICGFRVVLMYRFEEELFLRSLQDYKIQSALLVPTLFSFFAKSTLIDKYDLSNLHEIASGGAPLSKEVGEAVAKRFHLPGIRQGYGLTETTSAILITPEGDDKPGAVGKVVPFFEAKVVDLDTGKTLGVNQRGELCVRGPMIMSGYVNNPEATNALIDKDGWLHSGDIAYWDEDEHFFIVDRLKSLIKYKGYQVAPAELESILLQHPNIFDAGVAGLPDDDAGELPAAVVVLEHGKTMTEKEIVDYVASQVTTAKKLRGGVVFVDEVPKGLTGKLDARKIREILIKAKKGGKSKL
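Purified P. pyralis luciferase, 10 nM final, with Km-level 10 uM D-luciferin and 10 uM ATP in 50 mM Tris acetate pH 7.5, 10 mM Mg acetate, 0.01% Tween-20, 0.05% BSA; 6-point qHTS titration about 60 µM downward; luminescence read.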
NPC1 prom act = NPC1 promoter activation; Huh7 NPC1 promoter luciferase reporter, 24 h; Potency, µM (top dose mostly 9.22 µM), without a hit: top-dose activation, hits mostly activators; hit rate 2.4% among 320,000; AID 485313; also: % of control where 0% means no effect; nearly all actives have a fitted effect of over 60% in size
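Stable NPC1-promoter luciferase Huh7 line; cpd (DMSO) 24 h, 37 °C, 5% CO2; Amplite luciferase reagent 10 min RT; luminescence readout. qHTS format.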
SMN2 splice enh = SMN2 splice variant enhancement; HEK293 SMN2-luciferase splicing reporter, luminescence, 30-36 h; Potency, µM (top dose mostly 46.1 µM), inactives show at the highest dose activity change, positive = activation, actives largely listed as activators; hit rate 2.8% among 210,000; also: % of control where 0% means no effect; nearly all actives have a fitted effect of over 55% in size
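qHTS luciferase splicing reporter: luminescence rises when SMN2 exon 7 is included in transfected HEK293 cells. Compound exposure lasted 30-36 h at 37C, with 4.5 mM final sodium butyrate as control, followed by a ONE-Glo read.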
ELG1 DNA repair = blocks ELG1-dependent DNA repair in HEK293T cells; HEK293T ELG1-luciferase reporter, luminescence, 16 h; DNA damage induced by 5-fluorouridine; Potency, µM (doses to about 46.1 µM), without a hit: at the highest dose activity change, negative = inhibition, hits mostly inhibitors; hit rate 2.3% among 330,000; AID 504467; also: % is scaled to controls: 0 for no effect and ±100 for the full control effect; nearly all actives have a fitted effect of over 55% in size
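5-Fluorouridine DNA damage + compound/DMSO, 2,000 cells/well, 16 h, 37 °C/5% CO2. ONE-Glo, 30 min RT, luminescence. Readout = decrease in reporter signal.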
* hit, by the source's call; ? = inconclusive; · = no result given; [ ] = another dose, or the depositor's remark. Calls follow the shape of the dose curve; as a rule, active = well fitted curve in the direction sought with a large enough effect; inconclusive = small, poorly fitted or top-dose-only effect, or another doubt; inactive = no such curve, though single readings can be large; an effect the other way counts as inactive or inconclusive. Potency is read from the fitted curve at half-maximal effect.

SMILES | ELG1 genotox | Rab9 prom act | FLuc counter | NPC1 prom act | SMN2 splice enh | ELG1 DNA repair
Cc1cc([N+](=O)[O-])ccc1NC(=O)c1csc(C)c1C | 4.11µM* | 2µM* | 3.79µM* | 1.41µM* | · | ?
CCOC(=O)Nc1nc(-c2ccc(F)cc2F)cs1 | 14.1% | ? | 19µM* | ? | 25.9% | ?
COc1ccc(NC(=O)CSc2nnc(N)s2)cc1 | 8.3% | 14.2% | -12.5% | 9.2% | 13.7% | 21.2%
Cc1ccccc1NC(=O)c1sc2nc(N3CCOCC3)c3c(c2c1N)CC(C)(C)OC3 | · | · | -2.9% | · | -4.6% | ·
O=C(Nc1ccc2[nH]ncc2c1)c1ccccc1Cl | ? | 3.55µM* | 9.53µM* | 3.98µM* | · | ?
CCCS(=O)(=O)c1nc(S(=O)(=O)c2ccc(C)cc2)c(NCc2ccccc2Cl)s1 | · | · | -3.7% | · | -0.7% | ·
O=C1O/C(=C/c2ccccc2)c2ccccc21 | -1.8% | 2.8% | 12µM* | -2.5% | 8.9% | 6.2%
COCc1cc(=O)n2c(-c3ccc(C)cc3)n[nH]c2n1 | 11.2% | 3.1% | 9.53µM* | 18.8% | ? | ?
Cc1cc(Cn2nc(C(=O)NCc3cccc(C(F)(F)F)c3)cc2-c2ccccc2)on1 | -5.4% | -4.7% | -2.2% | 0.1% | · | -27.6%
O=C(N/N=C/c1c[nH]c2ccccc12)c1ccc([N+](=O)[O-])cc1Cl | -0.8% | 0.0% | ? | -7.4% | · | 1.8%
COCCn1cnc2c(c1=O)c1nc3ccccc3nc1n2/N=C/c1ccco1 | -5.8% | -3.6% | -3.2% | 0.2% | · | -5.8%
Cc1cccc(Cn2c(O)c(N=NC(=S)Nc3ccccc3F)c3ccccc32)c1 | -10.9% | -4.1% | -1.9% | -12.0% | · | 3.66µM*
O=C(NCc1cccnc1)C1CCN(C(=O)c2ccc(Cl)cc2Cl)CC1 | -0.3% | -1.3% | 5.7% | 0.0% | -23.9% | 12.2%
Oc1c(N=NC(=S)Nc2ccccc2F)c2ccccc2n1Cc1cccc(Cl)c1 | -5.9% | -4.7% | -0.3% | -8.7% | -37.0% | ?
COc1cc(/C=C2/C(=O)NN(c3ccc(C)c(Cl)c3)C2=O)cc([N+](=O)[O-])c1O | 0.8% | 5.5% | 19µM* | -4.5% | · | -2.0%
Cc1[nH]n(-c2ccccc2)c(=O)c1/C=N/NC(=O)c1cccc(F)c1 | ? | -38.9% | 9.53µM* | -32.3% | · | ?
O=C(c1cccc(Cl)c1)N(Cc1cccc(F)c1)C1CCS(=O)(=O)C1 (centres undefined) | · | · | -2.5% | · | 3.3% | ·
CCCOc1ccc(C(=O)NNC(=S)NC(=O)c2cc(-c3ccc(Cl)cc3)nc3ccccc23)cc1 | -5.2% | -6.0% | ? | -9.3% | -9.3% | 9.8%
COc1ccc(-c2nc3scc(CCNS(=O)(=O)c4c(C)cc(C)cc4C)n3n2)cc1OC | · | · | 6.5% | · | · | ·
O=C(O)c1c2c(nc3ccccc13)/C(=C/c1ccc(OC(F)F)cc1)CCC2 | ? | ? | 12µM* | ? | · | ?
COc1cc(-c2nc(-c3ccc4c(c3)-c3ccccc3S4(=O)=O)c(-c3ccccc3)[nH]2)cc(OC)c1O | -11.6% | 0.9% | 6.75µM* | 7.4% | 13.3% | 4.61µM*
COc1ccc(-c2cc(C(F)F)n3ncc(C(=O)NCC4CCCO4)c3n2)cc1 (centres undefined) | -13.2% | -0.6% | 8.2% | -1.1% | -7.7% | 2.06µM*
O=C(OCC(=O)N1CCC(Cc2ccccc2)CC1)c1cccnc1Cl | -2.4% | · | · | · | · | -11.3%
Cc1cc(Cl)ccc1OCC(=O)Nc1c(Cl)ccc2nsnc12 | · | · | -10.2% | · | 16.3% | ·
CCN(CC)S(=O)(=O)N1CCC(C(=O)NC2CCCc3ccccc32)CC1 (centres undefined) | -8.1% | -0.7% | -3.4% | 8.1% | -30.6% | 16.4µM*
SMILES | ELG1 genotox | Rab9 prom act | FLuc counter | NPC1 prom act | SMN2 splice enh | ELG1 DNA repair
Cc1nnc(C)n1/N=C/c1ccc(-c2ccccc2Cl)o1 | 23.1µM* | 0.8% | -12.6% | -1.8% | · | ?
Fc1ccccc1/C=N/Nc1ncnc2ccccc12 | ? | 3.16µM* | 1.69µM* | 14.8% | 11.2µM* | ?
COc1cc(C(=O)Nc2ccc(-n3cnnn3)c(C)c2)cc(OC)c1OC | 9.2% | -0.6% | ? | -0.9% | 25.7% | 0.2%
Nc1ccc(NC(=O)c2ccc(C(=O)Nc3ccc(N)cc3)cc2)cc1 | -0.9% | 18.8% | -1.4% | 14.2% | · | 10.7%
Cc1ccccc1C(=O)NNC(=O)CSc1nc(-c2ccccc2)cc(=O)[nH]1 | 5.9% | 20.5% | 10.7µM* | 10.9% | 4.6% | ?
O=C(Nc1ccccc1)N1CC=C(c2ccc(F)cc2)CC1 | ? | 1µM* | 23.9µM* | 4.47µM* | 11.2µM* | ?
OCCNCC(O)CN1c2ccccc2Sc2ccccc21 (centres undefined) | -4.2% | 1.8% | -1.2% | -3.3% | · | -7.9%
COc1ccc(C(=O)N2CCN(c3ccc(NC(=O)Cc4ccccc4)cc3)CC2)cc1 | -6.6% | -3.3% | -0.1% | 0.0% | · | 9.2µM*
O=C(Nc1ccc(-c2nc3cc(Cl)ccc3o2)cc1)c1cc2ccccc2o1 | · | · | 4.5% | · | -6.6% | ·
Nc1nc(CSC(=S)N2CCOCC2)nc(Nc2ccc(F)cc2)n1 | ? | ? | ? | 25.7% | 14.1µM* | ?
CC1CCCN(C(=O)Cn2ncc3c([nH]c4ccccc43)c2=O)C1 (centres undefined) | · | · | 5.3% | · | · | ·
O=C(Nc1nc2ccccc2[nH]1)c1ccccc1 | 0.517µM* | 1.58µM* | 1.51µM* | ? | 3.98µM* | ?
Cc1cc(O)c(CN2CCN(S(=O)(=O)c3cccs3)CC2)cc1C(C)C | -4.6% | -4.3% | 2.8% | 1.2% | · | 11.2µM*
O=C(NCC1CCCO1)c1sc2ccccc2c1Cl (centres undefined) | ? | ? | 19µM* | ? | 12.6µM* | ?
Cn1cc([N+](=O)[O-])c(C(=O)Nc2cc(Oc3cccnc3)cc([N+](=O)[O-])c2)n1 | -4.1% | -3.2% | 1.9% | -1.0% | -44.9% | 3.16µM*
Cc1ccc(/C=N/NC(=O)C[n+]2ccccc2)s1 | 6.9% | 2.3% | -1.4% | -0.3% | · | ?
COC1CCC(C(=O)c2ccc3nc4c(cc3c2)CCCO4)CC1 (centres undefined) | · | · | · | · | 12.6µM* | ·
NC(=O)NCCS[C@H]1CCCC[C@@H]1O | · | · | · | · | -6.6%[9.22 µM] | ·
Cc1cccc(-n2c(C)cc(/C=C3\NC(=O)NC3=O)c2C)c1 | ? | 24.5% | 6.75µM* | 20.0% | · | ?
O=C(O)CCCc1ccc2ccc3ccccc3c2c1 | · | · | · | · | -16.3%[9.22 µM] | ·
